Screening data as filed in PubChem BioAssay.
The full list was thinned out, with hits kept by preference.
IDE exosite inh: insulin-degrading enzyme (human) exo-site inhibition; P14735; purified IDE, FL-6b probe fluorescence polarization; stronger effect = lower value; z-score at 20 µM; 6.3% of 17,000 active;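 active means z-score of -3 or lower, meaning strong loss of probe binding signal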;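 further: His-tagged human IDE residues 42-1019 made in E. coli with 30 nM FL-6b probe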
An asterisk follows results filed as active; ! = repeats disagree.

SMILES	IDE exosite inh
COc1ccc2c3c(n(C)c2c1)[C@@H](CO)N(Cc1nccs1)CC31CCN(CC2CCCC2)CC1	1.4
O=C(C[C@@H]1CC[C@H]2NC[C@H](O)COC[C@@H]2O1)Nc1ccc(-c2ccccc2)cc1	-2.1
C/C=C/c1ccc([C@@H]2[C@H]3CN(C(=O)CN(C)C)CCCCN3[C@H]2CO)cc1	1.1
CS(=O)(=O)N1CC(=O)N2[C@H](C1)[C@H](c1ccc(Br)cc1)[C@@H]2CO	0.089
O=C(Nc1ccccc1)N1CCCCN2[C@H](CO)[C@@H](c3ccc(C4=CCCCC4)cc3)[C@H]2C1	6.1
O=C(c1ccncc1)N1CC(=O)N2[C@H](CO)[C@H](c3ccc(C#CCC4CCCC4)cc3)[C@H]2C1	-0.18
CN(C)C(=O)c1cccc(-c2ccc([C@H]3[C@H](CO)N4CCCCN(CC5CCOCC5)C[C@@H]34)cc2)c1	1.8
Cc1ccccc1-c1ccc([C@H]2[C@@H](CO)N3CCCCN(S(=O)(=O)c4cn(C)cn4)C[C@H]23)cc1	-17*
CC(C)C#Cc1ccc([C@H]2[C@H]3CN(C(=O)c4ccc5c(c4)OCO5)CCCCN3[C@H]2CO)cc1	2
CO[C@H](CN(C)S(=O)(=O)c1ccc(C)cc1)[C@H](C)CN(C(=O)Nc1ccccc1F)[C@@H](C)CO	-0.097
Cc1ccccc1-c1ccc([C@@H]2[C@@H](CO)N3CCCCN(S(=O)(=O)c4ccc(F)cc4)C[C@H]23)cc1	2.4
CS(=O)(=O)N1[C@H](CO)[C@H](c2ccc(-c3ccccc3F)cc2)[C@@H]1C#N	-1.3
COc1ccc(NC(=O)N2CC(=O)N3[C@@H](CO)[C@H](c4ccc(-c5ccccc5)cc4)[C@@H]3C2)cc1	0.99
O=C1CN(S(=O)(=O)Cc2ccccc2)C[C@H]2[C@H](c3ccc(C#Cc4cccc(F)c4)cc3)[C@@H](CO)N12	3.8
O=C(NC1CCCC1)N1CCCCN2[C@H](C1)[C@H](c1ccc(/C=C/c3ccccc3)cc1)[C@@H]2CO	-13*
O=C(c1ccc(F)cc1)N1C[C@@H]2N[C@H](C1)C2c1ccc(-c2ccc(F)cc2)cc1 (stereo not given in full)	3.9
COc1ccc(C#Cc2ccc([C@@H]3[C@@H](CO)N4CCCCN(C)C[C@H]34)cc2)cc1	0.27
CN1C(=O)c2cc(NC(=O)Nc3ccccc3Cl)ccc2OC[C@@H]2O[C@H](CC(=O)O)CC[C@@H]21	-0.56
COc1ccccc1-c1ccc([C@@H]2[C@H](C#N)N(C(=O)C3CCC3)[C@H]2CO)cc1	-1.5
CC(C)(O)C#Cc1ccc([C@@H]2[C@H]3CN(S(C)(=O)=O)CCCCN3[C@H]2CO)cc1	-0.9
CO[C@H]1CN(C)C(=O)c2cc(NS(=O)(=O)c3cccc(Cl)c3)ccc2OC[C@H](C)NC[C@H]1C	-0.89
O=C(CC1CC1)N1CC(=O)N2[C@H](CO)[C@H](c3ccc(-c4cccnc4)cc3)[C@H]2C1	-0.58
CCC(=O)N1CC2(C1)[C@H](c1ccccc1)[C@H](CO)N2CC1CC1	1.5
CO[C@H]1CN(C)C(=O)c2cc(NC(=O)c3ccc(Oc4ccccc4)cc3)ccc2OC[C@H](C)NC[C@@H]1C	-1.3
COc1ccccc1-c1ccc([C@@H]2[C@@H](C#N)N(C(=O)C3CCC3)[C@@H]2CO)cc1	-12*
SMILES	IDE exosite inh
CCCC#Cc1ccc([C@H]2[C@H]3CN(S(C)(=O)=O)CCCCN3[C@H]2CO)cc1	2.7
COc1ccccc1NC(=O)N1CC(=O)N2[C@@H](CO)[C@H](c3ccc(C#CCC(C)C)cc3)[C@@H]2C1	1.9
Cc1ccccc1S(=O)(=O)N1CC(=O)N2[C@H](CO)[C@@H](c3ccc(C#CCN(C)C)cc3)[C@@H]2C1	4
COc1ccc(C#Cc2ccc([C@@H]3[C@H](CO)N4CCCCN(S(=O)(=O)c5ccccc5)C[C@@H]34)cc2)cc1	1.2
CCCNC(=O)N1[C@H](CO)[C@H](c2ccc(-c3cccc(OC)c3)cc2)[C@@H]1C#N	-1.2
Cc1ccccc1-c1ccc([C@H]2[C@@H](CO)N3CCCCN(C(=O)CN4CCOCC4)C[C@@H]23)cc1	0.13
O=C(NC1CCCCC1)N1CC(=O)N2[C@H](C1)[C@H](c1ccc(/C=C/c3ccccc3)cc1)[C@@H]2CO	-3.9*
COc1ccc(NC(=O)N2CCC3(CC2)CN(C(=O)c2cccnc2)[C@H](CO)c2[nH]c4cc(OC)ccc4c23)cc1	-1.2
COc1ccccc1S(=O)(=O)N[C@H]1C=C[C@@H](CC(=O)N2CCOCC2)O[C@@H]1CO	-0.054
Cc1ccccc1-c1ccc(C2[C@H]3CNC[C@@H]2N3S(=O)(=O)c2cccc(F)c2)cc1 (stereo not given in full)	-3.4*!
O=C(C1CC1)N1CC(=O)N2[C@H](CO)[C@@H](c3ccc(C#Cc4cccc(F)c4)cc3)[C@H]2C1	-3.1*
O=C(Nc1ccc(F)cc1)N1CC(=O)N2[C@H](C1)[C@H](c1ccc(C#Cc3ccccc3)cc1)[C@@H]2CO	0.56
COCC#Cc1ccc([C@@H]2[C@H]3CN(C(=O)CN4CCOCC4)CC(=O)N3[C@H]2CO)cc1	-0.13
COc1cccc(C(=O)Nc2ccc3c(c2)C(=O)N(C)[C@@H]2CC[C@H](CC(=O)NCc4ccc(F)cc4)O[C@@H]2CO3)c1	0.74
C/C=C/c1ccc([C@H]2[C@@H](CO)N(CC3CC3)[C@@H]2CN(C(C)=O)C(C)C)cc1	0.63
CN(C)CC(=O)N1CCCCN2[C@H](C1)[C@@H](c1ccc(/C=C/c3ccccc3)cc1)[C@@H]2CO	-5.9*
C[C@H](NC(=O)C[C@@H]1C[C@@H]2c3cc(NS(=O)(=O)c4ccc(F)cc4)ccc3O[C@@H]2[C@H](CO)O1)c1ccccc1	-1.3
O=C(NC[C@@H]1[C@H](c2ccccc2)[C@@H](CO)N1C(=O)Cc1cccnc1)C1CCC1	2
CN(C)CC#Cc1ccc([C@H]2[C@H](CO)N3CCCCN(C(=O)C4CCC4)C[C@@H]23)cc1	2.3
CCS(=O)(=O)N1CC(=O)N2[C@H](CO)[C@@H](c3ccc(C#Cc4ccc(F)cc4)cc3)[C@@H]2C1	1.8
CCCNC(=O)N1CC(=O)N2[C@H](CO)[C@@H](c3ccc(-c4ccc(C)cc4)cc3)[C@H]2C1	-3.1*
Cc1ccccc1-c1ccc([C@@H]2[C@H](CO)N3CCCCN(S(=O)(=O)Cc4ccccc4)C[C@@H]23)cc1	-4.7*
O=C(NC1CCCC1)N1CCCCN2[C@H](C1)[C@@H](c1ccc(-c3cccnc3)cc1)[C@@H]2CO	-0.83
O=C(CC1CC1)N1CC(=O)N2[C@@H](CO)[C@@H](c3ccc(-c4ccccc4)cc3)[C@@H]2C1	-4.8*
CN(C)CC#Cc1ccc([C@H]2[C@H](CO)N3C(=O)CN(C(=O)Cc4ccccc4)C[C@@H]23)cc1	-1.5
COc1ccc(S(=O)(=O)N2C[C@@H](O)COC[C@@H]3O[C@H](CC(=O)N[C@@H]4CCN(Cc5ccccc5)C4)CC[C@H]32)cc1	0.81
Cc1ccccc1-c1ccc([C@@H]2[C@H](CO)N3CCCCN(CC4CC4)C[C@@H]23)cc1	-9.6*
Cc1ccccc1-c1ccc([C@H]2[C@@H](CO)N3CCCCN(S(=O)(=O)c4cn(C)cn4)C[C@@H]23)cc1	-3.4*
COc1ccc(S(=O)(=O)Nc2ccc3c(c2)CC(=O)N([C@@H](C)CO)C[C@H](C)[C@H](CN(C)C(=O)Nc2c(C)noc2C)O3)cc1	2.6
